Screening data: PubChem BioAssay, National Center for Advancing Translational Sciences (NCATS)
Most compounds without a hit are left out; they make up all but 9.4% or so of the library.
ELG1 repair inh – ELG1-dependent DNA repair inhibition. HEK293T ELG1-luciferase reporter, luminescence, 16 h; DNA damage induced by 5-fluorouridine. Potency, µM (titrated, usually from 46.1 µM), usual class: inhibitors. AID 504467. 330,000 compounds, 2.3% hits; also: nearly all actives have a fitted effect of over 55% in size
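DMSO vehicle served as the neutral condition. Each well held 2,000 cells given 5-fluorouridine plus compound; after 16 hr at 37 °C/5% CO2, ONE-Glo was added and luciferase measured 30 min later.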
FLuc modulator – firefly luciferase modulation, counter-screen for miR-21 project. P08659. purified FLuc, Km substrates, luminescence inhibition. 360,000 compounds, 6.9% hits. Potency, µM (top dose mostly 57.5 µM), most hits filed as inhibitors; also: nearly all actives have a fitted effect of over 55% in size
Target sequence (P08659 whole entry, looked up): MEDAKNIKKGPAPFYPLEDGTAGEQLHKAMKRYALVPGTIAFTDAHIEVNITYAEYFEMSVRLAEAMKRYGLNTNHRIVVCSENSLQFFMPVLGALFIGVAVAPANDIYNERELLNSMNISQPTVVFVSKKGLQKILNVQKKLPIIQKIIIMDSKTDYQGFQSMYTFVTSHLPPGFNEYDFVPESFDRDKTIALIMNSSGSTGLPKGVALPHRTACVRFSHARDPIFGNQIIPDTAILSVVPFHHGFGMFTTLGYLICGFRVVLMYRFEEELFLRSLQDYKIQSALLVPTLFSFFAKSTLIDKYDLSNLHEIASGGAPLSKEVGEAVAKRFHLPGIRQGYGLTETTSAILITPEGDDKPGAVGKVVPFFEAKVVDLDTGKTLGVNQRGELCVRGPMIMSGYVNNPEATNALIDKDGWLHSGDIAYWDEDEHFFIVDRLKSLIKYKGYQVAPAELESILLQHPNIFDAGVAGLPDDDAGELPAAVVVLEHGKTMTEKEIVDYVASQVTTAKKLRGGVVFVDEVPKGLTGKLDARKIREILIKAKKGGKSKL
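Purified P. pyralis luciferase (10nM final) with 10uM D-luciferin and 10uM ATP (Km levels) in 50mM Tris acetate pH 7.5, 10mM Mg acetate, 0.01% Tween-20, 0.05% BSA; qHTS 6-point titration, ~60 µM downward; luminescence read.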
NPC1 promoter act – activators of NPC1 promoter; 320,000 compounds, 2.4% hits; Potency, µM (series often up to 9.22 µM), actives largely listed as activators; Huh7 NPC1 promoter luciferase reporter, 24 h; also: nearly all actives have a fitted effect of over 60% in size
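Huh7 reporter cells (NPC1 promoter driving luciferase) are dosed with compound for 24 h at 37 °C, 5% CO2; luciferase detection reagent is then added and luminescence measured after 10 min at ambient temperature.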
Rab9 prom act – activators of Rab9 promoter | Potency, µM (titrated, usually from 9.22 µM), most hits filed as activators | AID 485297 | 320,000 compounds, 2.8% hits | Huh7 Rab9 promoter-luciferase reporter, luminescence, 24 h; also: nearly all actives have a fitted effect of over 60% in size
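Measured in stably transfected Huh7 cells bearing a Rab9 promoter–luciferase construct: 24 h compound treatment at 37 °C, followed by luminescence detection.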
SMN2 splice up – SMN2 splice variant enhancement; HEK293 SMN2-luciferase splicing reporter, luminescence, 30-36 h; Potency, µM (series often up to 46.1 µM), actives largely listed as activators; 210,000 compounds, 2.8% hits; AID 1458; also: nearly all actives have a fitted effect of over 55% in size
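qHTS luciferase splicing reporter: luminescence rises when SMN2 exon 7 is included in transfected HEK293 cells. Compound exposure lasted 30-36 h at 37C, with 4.5 mM final sodium butyrate as control, followed by a ONE-Glo read.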
ELG1 genotox – inducers of genotoxicity in HEK293T ELG1-luciferase cells. 330,000 compounds, 1.3% hits. HEK293T ELG1-luciferase reporter, luminescence, 16 h. Potency, µM (doses to about 46 µM), usual class: activators; also: nearly all actives have a fitted effect of over 60% in size
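Genotoxic stress is detected as increased luminescence from luciferase-tagged ELG1 in HEK293T cells, measured with ONE-Glo after a 16 hr treatment at 37 °C.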
Each line names hits and unclear results; the compound was inactive in the other large screens. Calls follow the shape of the dose curve; as a rule, active = well fitted curve in the direction sought with a large enough effect; inconclusive = small, poorly fitted or top-dose-only effect, or another doubt; inactive = no such curve, though single readings can be large; an effect the other way counts as inactive or inconclusive.

O=C(O)Cc1cc(Cl)ccc1O	none (no result: ELG1 repair inh, FLuc modulator, NPC1 promoter act, Rab9 prom act, ELG1 genotox)
O=C(Nc1cccc(F)c1)Nc1cccc(Cl)c1	ELG1 repair inh inconclusive, FLuc modulator 24µM, Rab9 prom act inconclusive (no result: SMN2 splice up)
Cc1ccc(C)c(NC(=O)Cn2cc(S(=O)(=O)c3ccc(F)cc3)c(=O)c3cc(F)ccc32)c1	none (no result: ELG1 repair inh, NPC1 promoter act, Rab9 prom act, ELG1 genotox)
CC(C)Sc1nnc(NC(=O)c2ccc3c(c2)OCO3)s1	ELG1 repair inh inconclusive, FLuc modulator 5.4µM, NPC1 promoter act 2.2µM, Rab9 prom act 1.4µM, ELG1 genotox inconclusive (no result: SMN2 splice up)
Cc1nn(-c2cccc([N+](=O)[O-])c2)c(N)c1-c1ccccc1	ELG1 repair inh inconclusive, FLuc modulator 15.1µM, NPC1 promoter act inconclusive, Rab9 prom act 2.51µM, SMN2 splice up 12.6µM
COc1ccc(CNC(=O)CCc2c(C)c3cc4c(C)c(C)oc4cc3oc2=O)cc1OC	none (no result: ELG1 repair inh, NPC1 promoter act, Rab9 prom act, ELG1 genotox)
COc1ccc2c(c1)c1c(c(=O)n(CCc3ccccc3)c(=O)n1Cc1cccc(F)c1)n2C	none (no result: ELG1 repair inh, NPC1 promoter act, Rab9 prom act, SMN2 splice up, ELG1 genotox)
Cc1ccc(/C=C2/Sc3ccc(C(=O)N4CCN(C)CC4)cc3NC2=O)cc1	FLuc modulator 15.1µM (no result: SMN2 splice up)
CC(C)c1ccc(C(O)Cc2nc3ccccc3n2C)cc1 (configuration not stated)	ELG1 repair inh inconclusive, FLuc modulator 9.5µM, NPC1 promoter act inconclusive, Rab9 prom act 4µM, ELG1 genotox inconclusive (no result: SMN2 splice up)
COc1ccc2c(c1)-c1nc(NC(=O)c3ccc(C)cc3)sc1CC2	FLuc modulator 2.69µM (no result: ELG1 repair inh, NPC1 promoter act, Rab9 prom act, ELG1 genotox)
CCc1cccc(CC)c1NC(=O)C(Cc1ccccc1)NS(=O)(=O)c1cccc2nsnc12 (configuration not stated)	none (no result: ELG1 repair inh, NPC1 promoter act, Rab9 prom act, ELG1 genotox)
CC(=O)c1sc(-c2ccccc2)cc1NS(=O)(=O)c1ccccc1	none (no result: SMN2 splice up)
O=C1C(C2=NC(C(=O)O)C3C(=O)N(c4ccccc4)C(=O)C23)=C(O)c2ccccc21 (configuration not stated)	ELG1 repair inh inconclusive, FLuc modulator 12µM
CCc1ccc(C2CC(=O)N(c3cccc(C(F)(F)F)c3)C3=C2C(=O)OC3)cc1 (configuration not stated)	none (no result: ELG1 repair inh, NPC1 promoter act, Rab9 prom act, ELG1 genotox)
Cc1ccccc1CNC(=O)C(C)n1nc(C)n2c(cc3occc32)c1=O (configuration not stated)	none (no result: ELG1 repair inh, NPC1 promoter act, Rab9 prom act, ELG1 genotox)
Cc1cc(C(=O)OCC(=O)c2ccc(Br)s2)c(C)o1	ELG1 repair inh inconclusive, FLuc modulator inconclusive
c1cc2c3c(cccc3c1)NC(c1ccc3c(c1)OCO3)N2	FLuc modulator 27µM, NPC1 promoter act inconclusive (no result: SMN2 splice up)
CC(=O)Nc1nc(NC(C)=O)c2[nH]c(CO)nc2n1	none (no result: ELG1 repair inh, FLuc modulator, NPC1 promoter act, Rab9 prom act, ELG1 genotox)
COc1ccc(C2=CC(c3ccccc3Cl)n3nc(-c4ccc(C)cc4)nc3N2)cc1 (configuration not stated)	none (no result: ELG1 repair inh, NPC1 promoter act, Rab9 prom act, ELG1 genotox)
O=c1[nH]c2cc3c(cc2cc1CN(Cc1cccnc1)Cc1nnnn1Cc1ccco1)OCCO3	ELG1 repair inh 23µM
COc1ccccc1OC(C)C(=O)Nc1c(C(=O)c2ccc(Cl)cc2)oc2ccccc12 (configuration not stated)	SMN2 splice up inconclusive (no result: ELG1 repair inh, NPC1 promoter act, Rab9 prom act, ELG1 genotox)
CCOC(=O)CSc1nnc(NC(=O)c2ccc3c(c2)OCO3)s1	FLuc modulator 1.1µM (no result: SMN2 splice up)
Cc1ncoc1C(=O)Nc1ccccc1-c1ccccc1	none
Cc1cccc(C2Nc3cccc4cccc(c34)N2)c1	FLuc modulator 21µM, NPC1 promoter act inconclusive (no result: SMN2 splice up)
CC(C)(SCc1ccccc1)[C@H](N)C(=O)O	none (no result: ELG1 repair inh, FLuc modulator, NPC1 promoter act, Rab9 prom act, ELG1 genotox)
COc1ccc2c(c1)CCc1c(C(=O)N(C)c3ccccc3)noc1-2	ELG1 repair inh inconclusive, FLuc modulator 13.5µM, NPC1 promoter act inconclusive, Rab9 prom act inconclusive, SMN2 splice up 5.01µM, ELG1 genotox inconclusive
CC(C)(C)c1ccc(C(=O)Nc2sc3c(c2C(=O)O)CCC3)cc1	ELG1 repair inh 3.7µM, FLuc modulator 11µM (no result: SMN2 splice up)
Cc1c(NC(=O)/C=C/c2cn(-c3ccccc3)nc2-c2ccccc2)c(=O)n(-c2ccccc2)n1C	ELG1 repair inh inconclusive, FLuc modulator 21µM
CCOC(=O)Nc1ccc2c(c1)ncn2C1CCCCC1	ELG1 repair inh inconclusive
NNC(=O)c1cc(-c2cccs2)nc2ccccc12	ELG1 repair inh inconclusive (no result: SMN2 splice up)
COc1ccc(Nc2ncnc3c2nc2n3CCCC2)cc1Cl	FLuc modulator 19µM (no result: ELG1 repair inh, NPC1 promoter act, Rab9 prom act, SMN2 splice up, ELG1 genotox)
